From PubChem
Compounds with a hit are over-represented: about 7.4% of the library has one in this group of screens.
Rab9 prom act: Rab9 promoter activation; 320,000 compounds, 2.8% hits; Huh7 Rab9 promoter-luciferase reporter, luminescence, 24 h; Potency, µM (doses to about 9.22 µM), without a hit: at the highest dose activation, negative = inhibition, usual class: activators; also: % of control where 0% means no effect; nearly all actives have a fitted effect of over 60% in size
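Cells were plated at 1500 per well in reduced-serum medium with 10% FBS and left 2 h. Compound in DMSO was then added for 24 h at 37 °C. Reporter signal was read by luminescence after 10 min with luciferase detection reagent.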
p53 reactivator: restores transcriptional activity of mutant p53 | Potency, µM (titrated, usually from 92.2 µM), without a hit: at the top dose activity change, positive = activation, most hits filed as activators | AID 504706 | H1299 p53-A138V BP100-luciferase reporter, luminescence, 24 h | 320,000 compounds, 0.063% hits; also: % of control where 0% means no effect; nearly all actives have a fitted effect of over 45% in size
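H1299 (p53-null), stable ts p53-A138V + BP100-Luc; 1000 cells/well, Opti-MEM/10% FBS; cpd 4 pt, 1:5; 24 h, 37 deg C, 5% CO2; detection reagent 10 min RT; luminescence.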
SMN2 splice up: increases expression of the SMN2 splice variant; HEK293 SMN2-luciferase splicing reporter, luminescence, 30-36 h; Potency, µM (series often up to 46.1 µM), without a hit: at the highest dose activity change, positive = activation, usual class: activators; 210,000 compounds, 2.8% hits; also: % of control where 0% means no effect; nearly all actives have a fitted effect of over 55% in size
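HEK293 cells carry an SMN2 minigene-luciferase reporter in which exon 7 inclusion puts luciferase in frame. Cells were seeded at 2000 cells/well, attached for 10-12 hours, then exposed to compounds for 30-36 hours at 37C before ONE-Glo luminescence.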
ELG1 genotox: induces genotoxicity in HEK293T cells with luciferase-tagged ELG1 | AID 504466 | HEK293T ELG1-luciferase reporter, luminescence, 16 h | 330,000 compounds, 1.3% hits | Potency, µM (titrated, usually from 46 µM), inactives show at the highest dose activity change, positive = activation, usual class: activators; also: % of control where 0% means no effect; nearly all actives have a fitted effect of over 60% in size
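DMSO vehicle served as control against compound-treated ELG1-luciferase HEK293T cells; exposure lasted 16 hr at 37 °C and 5% CO2, followed by ONE-Glo luminescence detection after 30 min.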
NPC1 promoter act: NPC1 promoter activation; Huh7 NPC1 promoter luciferase reporter, 24 h; Potency, µM (series often up to 9.22 µM), for the others: at the top dose activation, hits mostly activators; 320,000 compounds, 2.4% hits; also: % of control where 0% means no effect; nearly all actives have a fitted effect of over 60% in size
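Luciferase expression driven by the NPC1 promoter was measured in stably transfected Huh7 cells after a 24 h compound incubation, using a luciferase reagent and a luminescence read.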
FLuc counter: firefly luciferase modulation, counter-screen for miR-21 project | purified FLuc, Km substrates, luminescence inhibition | 360,000 compounds, 6.9% hits | P08659 | Potency, µM (top dose mostly 57.5 µM), for inactives: top-dose activity change, negative = inhibition, usual class: inhibitors;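 also: plate controls were vehicle for no effect and reference inhibitor for full effect; nearly all actives have a fitted effect of over 55% in size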
Target sequence (P08659 whole entry, looked up): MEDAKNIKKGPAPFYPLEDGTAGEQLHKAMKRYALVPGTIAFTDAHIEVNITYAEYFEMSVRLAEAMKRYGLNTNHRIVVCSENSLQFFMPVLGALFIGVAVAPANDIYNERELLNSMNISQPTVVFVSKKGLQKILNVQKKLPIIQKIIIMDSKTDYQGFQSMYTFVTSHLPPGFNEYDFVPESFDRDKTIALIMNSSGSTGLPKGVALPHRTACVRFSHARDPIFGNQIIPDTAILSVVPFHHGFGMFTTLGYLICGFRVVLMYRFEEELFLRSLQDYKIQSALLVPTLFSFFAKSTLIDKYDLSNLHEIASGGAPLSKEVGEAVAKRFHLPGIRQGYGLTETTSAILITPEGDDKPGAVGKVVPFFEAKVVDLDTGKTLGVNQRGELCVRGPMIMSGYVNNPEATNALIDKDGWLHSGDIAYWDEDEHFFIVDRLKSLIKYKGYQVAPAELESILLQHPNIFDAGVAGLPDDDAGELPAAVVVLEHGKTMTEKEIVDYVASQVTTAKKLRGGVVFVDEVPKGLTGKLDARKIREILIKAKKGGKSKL
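Purified P. pyralis luciferase (10nM final) with 10uM D-luciferin and 10uM ATP (Km levels) in 50mM Tris acetate pH 7.5, 10mM Mg acetate, 0.01% Tween-20, 0.05% BSA; qHTS 6-point titration, ~60 µM downward; luminescence read.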
* hit, by the source's call; [ ] = another dose, or the depositor's remark. Calls follow the shape of the dose curve; as a rule, active = well fitted curve in the direction sought with a large enough effect; inconclusive = small, poorly fitted or top-dose-only effect, or another doubt; inactive = no such curve, though single readings can be large; an effect the other way counts as inactive or inconclusive. Potency is read from the fitted curve at half-maximal effect.

`COc1ccccc1CNC(=O)c1ccc2c(c1)OCO2` gave Rab9 prom act -1%, p53 reactivator 1%, ELG1 genotox 1%, NPC1 promoter act 0% and FLuc counter 0%.
Cc1nnc(NC(=O)c2ccc3c(c2)OCO3)s1 was read as Rab9 prom act 3.5µM*, p53 reactivator 9%, ELG1 genotox inconclusive, NPC1 promoter act inconclusive and FLuc counter 13µM*.
`Cc1cc(C(=O)CSc2n[nH]c(N)n2)c(C)n1-c1ccccc1` gave Rab9 prom act inconclusive, p53 reactivator 28%, SMN2 splice up 11µM*, ELG1 genotox 4.5µM*, NPC1 promoter act 2.5µM* and FLuc counter 6µM*.
For CCC(C)(C)C1CCC(=NNc2nc3ccccc3[nH]2)CC1 (centres undefined) the results were Rab9 prom act 7%, p53 reactivator inconclusive, SMN2 splice up 1%, ELG1 genotox 2%, NPC1 promoter act 6% and FLuc counter 12µM*.
Screening CCOC(=O)c1sc(NC(=O)CSc2ncccn2)nc1C returned Rab9 prom act 3%, p53 reactivator 12%, ELG1 genotox -2%, NPC1 promoter act -2% and FLuc counter -11%.
C=CCc1cccc2cc(-c3nc4ccc(C)cc4[nH]3)c(=O)oc12 was read as FLuc counter -17%.
Cc1cc(/C=C2/NC(=O)NC2=O)c(C)n1-c1ccccn1 was read as Rab9 prom act 23%, p53 reactivator 18%, SMN2 splice up inconclusive, ELG1 genotox 10%, NPC1 promoter act 17% and FLuc counter 21µM*.
`O=C(Nc1cccc([N+](=O)[O-])c1)c1ccc2c(c1)C(=O)N(c1ccccn1)C2=O` gave Rab9 prom act 3%, p53 reactivator 0%, ELG1 genotox 10%, NPC1 promoter act 2% and FLuc counter -16%.
For N#C/C(=C\c1cccc([N+](=O)[O-])c1)C(=O)Nc1cccnc1 the results were Rab9 prom act -1%, p53 reactivator -1%, SMN2 splice up -5%, ELG1 genotox 3%, NPC1 promoter act 0% and FLuc counter -5%.
CCN(CC)c1ncnc2c1sc1nc(C)cc(C)c12 was read as Rab9 prom act -4%, p53 reactivator 5%, SMN2 splice up -13%, ELG1 genotox 0%, NPC1 promoter act -5% and FLuc counter inconclusive.
Screening CC(C)CC(=O)Nc1nnc(S(=O)(=O)N(CC(C)C)c2ccccc2)s1 returned FLuc counter 0.85µM*.
Cc1ccc(C(=O)NCCNC(=O)Cc2ccccc2)cn1 was read as Rab9 prom act 0%, p53 reactivator -3%, ELG1 genotox -1%, NPC1 promoter act 2% and FLuc counter -1%.
CCOC(=O)C1CCN(C(=O)/C=C/c2ccc(OC)cc2)CC1 was read as Rab9 prom act 0.32µM*, p53 reactivator inconclusive, SMN2 splice up 6.3µM*, ELG1 genotox 4.1µM*, NPC1 promoter act 0.71µM* and FLuc counter 7.6µM*.
Screening COC(=O)c1ccc(N2CCCCC2)c(N)c1 returned Rab9 prom act 3.5µM*, p53 reactivator inconclusive, SMN2 splice up 22µM*, ELG1 genotox inconclusive, NPC1 promoter act inconclusive and FLuc counter 11µM*.
CC(C)(C)c1ccc(OCC(O)CSc2ncn[nH]2)cc1 (centres undefined) was read as Rab9 prom act inconclusive, p53 reactivator -7%, SMN2 splice up inconclusive, ELG1 genotox inconclusive, NPC1 promoter act inconclusive and FLuc counter 2.1µM*.
`Cc1occc1C(=O)N/N=C/c1cccnc1` gave Rab9 prom act 10%, p53 reactivator 7%, SMN2 splice up 16%, ELG1 genotox 15%, NPC1 promoter act 12% and FLuc counter -23%.
C#CC(C)(C)NS(=O)(=O)c1cc(-c2nnc(Nc3ccc(C)cc3)c3ccccc23)ccc1C was read as SMN2 splice up 9% and FLuc counter 2.7µM*.
`CC(=O)c1ccc(S(=O)(=O)Nc2cccc(-c3cn4c(n3)SCC4)c2)cc1` gave Rab9 prom act 5%, p53 reactivator -1%, SMN2 splice up -40%, ELG1 genotox -6%, NPC1 promoter act 3% and FLuc counter -15%.
Screening Cc1cc(Nc2ccccc2)n(C(=O)c2ccccc2)n1 returned Rab9 prom act 28%, p53 reactivator 8%, SMN2 splice up -13%, ELG1 genotox inconclusive, NPC1 promoter act 10% and FLuc counter 12µM*.
For Cc1ccc(NC(=O)Nc2ccc3nc(N4CCN(C)CC4)cc(C)c3c2)cc1C the results were FLuc counter -15%.
Screening O=C1c2ccccc2C(=O)N1c1cccc(-c2nc3ccccc3o2)c1 returned Rab9 prom act -4%, p53 reactivator 1%, SMN2 splice up -19%, ELG1 genotox -1%, NPC1 promoter act 3% and FLuc counter 0%.
`Cc1ccc(-n2ncc3c(NCCc4ccccc4)ncnc32)cc1` gave FLuc counter 24µM*.
For CCCC(NC(=O)CCc1c(C)c2cc3c4c(oc3c(C)c2oc1=O)CCCC4)C(=O)O (centres undefined) the results were Rab9 prom act 2%, p53 reactivator -2%, ELG1 genotox 0%, NPC1 promoter act 1% and FLuc counter inconclusive.
CCOC(=O)CNc1c(-c2ccc(OC)cc2)nc2ccc(Cl)cn12 was read as Rab9 prom act 0%, p53 reactivator inconclusive, SMN2 splice up inconclusive, ELG1 genotox inconclusive, NPC1 promoter act 4% and FLuc counter 8.5µM*.
For COC(=O)C1=C(C(=O)OC)[C@@H]2N(Cc3ccccc3)c3ccccc3[C@@]23C[C@@H](C(=O)OC)N(S(=O)(=O)c2c(C)noc2C)C3=N1 the results were SMN2 splice up -1%[9.22 µM].
Screening Cc1[nH]nc(N=CC2=C(O)CC(C)(C)CC2=O)c1-c1ccc(Cl)cc1 returned Rab9 prom act -2%, p53 reactivator 10%, SMN2 splice up -7%, ELG1 genotox -4%, NPC1 promoter act 0% and FLuc counter 17µM*.
O=c1n(Cc2ccccc2)nc2n1-c1cc(Cl)ccc1OC2 was read as SMN2 splice up 9% and FLuc counter -16%.
